In the library only some 1.9% were active in any assay of this set; here they are far more common.
dFosB act = activators of delta FosB homodimer, primary screen, biochemical, fluorescence polarization, TAMRA-CDK5 oligo, single point; hit rate 0.99% among 340,000; activation, % at 25 µM; Protein FosB (Mus musculus), P13346; purified delta FosB; percent of positive-control signal above neutral wells;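 active = mean activation above about 17%, with every replicate also reaching it, limit read from the data, passing the limit was not always enough; inconclusive = only one of the two conditions met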
Target sequence (P13346 whole entry, looked up): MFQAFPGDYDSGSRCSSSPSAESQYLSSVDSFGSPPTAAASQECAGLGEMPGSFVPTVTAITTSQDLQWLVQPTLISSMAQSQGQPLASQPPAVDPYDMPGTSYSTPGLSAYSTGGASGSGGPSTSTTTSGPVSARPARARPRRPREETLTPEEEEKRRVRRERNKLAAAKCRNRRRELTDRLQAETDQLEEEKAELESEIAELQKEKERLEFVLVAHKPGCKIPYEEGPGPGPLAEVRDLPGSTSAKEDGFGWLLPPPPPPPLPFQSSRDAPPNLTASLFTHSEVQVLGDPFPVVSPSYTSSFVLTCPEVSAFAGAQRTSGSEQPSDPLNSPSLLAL
GSIS activator = GLuc luminescence reporter in INS-1E cells, primary screen for activators of glucose-dependent secretion of insulin. INS-1E GLuc reporter insulin secretion, 2-3 h. activation, % at 16.6 µM. hit rate 0.61% among 370,000. AID 743287, 2014;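 active = lowest replicate activation of at least 40%, so every replicate reaches that level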
Vif inh = HIV Vif self-association inhibitors, primary screen, imaging, HEK293T, single point; HEK293T cells, Vif self-association by quenched fluorescence, 24 h; inhibition, % at 7.49 µM; hit rate 0.35% among 340,000; AID 602346, 2012; in the data active = inhibition above about 50%, passing the limit was not always enough; inconclusive = no clear call, values can overlap the other calls; inactive = below about 31%
Bfl-1 A1 inh = caspase 3/7 activation in MEF A1-2A-BIM cells, primary screen, A1 inhibitor project, cell-based, luminescence, HTS; Caspase-Glo 3/7 luminescence, 3 h; percent of clofoctol response, vehicle zero; caspase activation, % (concentration not given with the values); hit rate 0.066% among 330,000; AID 2462, 2010;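 active = over half of replicate activation scores above 10%, or exactly half above 10 with the replicate mean above 10; inconclusive = replicate mean below 10 yet half the replicates above 10; inactive = over half of replicates below 10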
Neddyl block = inhibitors of cullin neddylation, primary screen, biochemical, TR-FRET, uHTS, NAE and Ubc12 | inhibition, % at 25 µM | hit rate 0.58% among 360,000 | NEDD8-conjugating enzyme Ubc12 (Homo sapiens) + NEDD8-activating enzyme E1 regulatory …; in the data active = inhibition above about 36%
Each line names hits and unclear results; the compound was inactive in the other large screens.

CCOc1cc(/C=C(\CC(=O)O)c2nc3ccccc3s2)ccc1OC	GSIS activator 51
COC(=O)C[C@H]1C[C@@H]2c3cc(NC(=O)Nc4ccc(F)cc4)ccc3O[C@@H]2[C@H](CO)O1	none (no result: dFosB act, Vif inh, Bfl-1 A1 inh, Neddyl block)
CO[C@H]1CN(C)C(=O)c2ccc(NC(=O)C3CCCC3)cc2OC[C@@H](C)N(CCC(F)(F)F)C[C@H]1C	none (no result: dFosB act, Vif inh, Bfl-1 A1 inh, Neddyl block)
COc1ccc(F)cc1C(=O)C1CCCN(C(=O)c2ccc(C(C)=O)s2)C1 (stereo unspecified)	GSIS activator 76.1 (no result: Bfl-1 A1 inh)
O=C(Nc1cccc(C(F)(F)F)c1)c1cc2ncc(Br)cn2n1	none
Cn1nc(C(=O)N2CCN(S(=O)(=O)c3ccc(Cl)cc3)CC2)c2ccccc2c1=O	none (no result: Bfl-1 A1 inh)
COc1ccnc(N2CCN(c3cccc(C(F)(F)F)c3)CC2)c1C#N	GSIS activator 72.7
CC(C)Cc1nc2n[nH]c(N)c2c2c1COC(C)(C)C2	GSIS activator 80
O=C(Nc1ccc(F)cc1)c1ccc(CSc2ccccc2)o1	none
CC(C)NC(=O)Nc1ccc2c(c1)C(=O)N(C)C[C@H](C)[C@@H](CN(C)C)O2	none (no result: dFosB act, Vif inh, Bfl-1 A1 inh, Neddyl block)
C[C@H]1CN([C@@H](C)CO)C(=O)Cc2cc(NC(=O)CCCCCC(=O)Nc3ccccc3N)ccc2O[C@H]1CN(C)CC1CC1	none (no result: dFosB act, Vif inh, Bfl-1 A1 inh, Neddyl block)
CCCCOC(=O)c1ccc(-c2ccc(/C=N/NC(=S)NCC)o2)cc1	GSIS activator 159.3 (no result: Vif inh)
O=c1c2ccccc2sn1-c1cc(S(=O)(=O)N2CCOCC2)ccc1N1CCOCC1	GSIS activator 208
COC(=O)C1=C(C)N(Cc2cccc(C(F)(F)F)c2)C(=NCc2ccc(OC)cc2)NC1c1cccc(F)c1 (stereo unspecified)	GSIS activator 84 (no result: dFosB act, Vif inh, Bfl-1 A1 inh, Neddyl block)
C[C@@H]1CCCCO[C@@H](CN(C)S(=O)(=O)c2ccc(F)cc2)[C@H](C)CN([C@@H](C)CO)C(=O)c2cc(NS(=O)(=O)c3ccc(F)cc3)ccc2O1	none (no result: dFosB act, Vif inh, Bfl-1 A1 inh, Neddyl block)
CC1(C)CC[C@]2(C(=O)O)CC[C@]3(C)C(=CC[C@@H]4[C@@]5(C)CC[C@H](O[C@@H]6O[C@H](C(=O)O)[C@@H](O)[C@H](O[C@@H]7OC[C@H](O)[C@H](O)[C@H]7O)[C@H]6O)C(C)(C)[C@@H]5CC[C@]43C)[C@@H]2C1	GSIS activator 200.1
COc1ccc(NC(=O)Cn2ncc(Cl)c(Cl)c2=O)cc1S(=O)(=O)N1CCOCC1	Vif inh 59
CCSc1ccc(-c2nn(-c3ccccc3)cc2/C=C(/C#N)C(=O)NC)cc1	GSIS activator 65, Bfl-1 A1 inh 8.3 (not shown: Neddyl block)
CCc1cc2c(Sc3nc4ccccc4s3)ncnc2s1	Vif inh 89
COc1ccccc1-c1ccc([C@H]2[C@@H](C#N)N(C(=O)CN(C)C)[C@@H]2CO)cc1	none (no result: dFosB act, Vif inh, Bfl-1 A1 inh, Neddyl block)
COc1ccc(C=C2C=C(C(C)(C)C)C(=O)C(C(C)(C)C)=C2)cc1OC	Bfl-1 A1 inh 11
COc1ccc(CCNC(=O)c2c(O)c3cc(OC)c(OC)cc3[nH]c2=O)cc1OC	none (no result: dFosB act, Bfl-1 A1 inh)
O=C(Nc1cccc(-c2cn3ccccc3n2)c1)c1cccc(Cl)c1	Neddyl block 41 (not shown: GSIS activator)
O=C(Cn1nnc(-c2ccc(NC(=O)c3ccccc3F)cc2)n1)NCc1ccc(F)cc1	none
O=C(Nc1ccccc1)C1=C[C@@H](C2CCCCC2)C[C@@H](OCCCCO)O1	Vif inh 69
CCN1C(=S)SC(=O)C1=C1C=C(C)N(CCO)C(C)=C1	Vif inh active (no result: GSIS activator)
N#Cc1nc(-c2ccccc2F)oc1NCCc1ccccc1	none (not shown: GSIS activator, Neddyl block)
Cc1noc(C)c1NC(=O)Nc1cccc2c1O[C@@H](CN(C)S(=O)(=O)c1cn(C)cn1)[C@@H](C)CN([C@@H](C)CO)C2=O	none (no result: dFosB act, Vif inh, Bfl-1 A1 inh, Neddyl block)
CCn1nc(NC(=O)c2ccco2)c2cc3ccccc3nc21	GSIS activator 44.2 (not shown: Neddyl block)
O=C(NCC(c1ccco1)N1CCc2ccccc2C1)C(=O)Nc1ccccc1F (stereo unspecified)	none
CN(C)c1ccc(/C=C/c2cccc[n+]2[O-])cc1	none (no result: GSIS activator, Vif inh)
C[C@@H]1CCCCO[C@@H](CN(C)C(=O)c2ccccc2)[C@H](C)CN([C@@H](C)CO)C(=O)c2cc(NC(=O)Cc3ccccc3)ccc2O1	none (no result: dFosB act, Vif inh, Bfl-1 A1 inh, Neddyl block)
O=C(/C=C/c1ccco1)Nc1ccc(Oc2ccc(Cl)cc2)cc1	Vif inh 62.8 (no result: GSIS activator)
Cc1ccccc1NC(=O)CSc1nc(-c2ccccc2)cc(=O)[nH]1	none
CC1(C)C2CCC1(CS(=O)(=O)Nc1ccccc1)C(=O)C2 (stereo unspecified)	none
CC(=O)N1CCN(C(=O)COC(=O)c2ccc(S(C)(=O)=O)cc2)CC1	GSIS activator 66.8
COc1cc(C(=O)Nc2ccc3oc(-c4cccnc4)nc3c2)cc(OC)c1OC	none
CN1/C(=C\C=Nc2ccc3ccccc3c2)C(C)(C)c2ccccc21	Vif inh 78 (no result: GSIS activator)
C=CCN1C(=O)/C(=C2/Sc3ccccc3N2CCCS(=O)(=O)O)SC1=S	none
C[C@@H]1CN([C@H](C)CO)C(=O)c2cc(NC(=O)C3CCCCC3)ccc2O[C@@H]1CN(C)C(=O)Nc1cccc2ccccc12	none (no result: dFosB act, Vif inh, Bfl-1 A1 inh, Neddyl block)
COc1ccc(OCC(=O)OCC(=O)Nc2ccc3[nH]c(=O)[nH]c3c2)cc1	none
Cc1ccc(/C=N\NC(=O)c2cncc(Br)c2)o1	none
COCCNC(=O)c1ccc(N(C)S(=O)(=O)c2ccc(OC)c(OC)c2)cc1	GSIS activator 44
O=C(NC1CCCC1)N1CC(=O)N2[C@H](CO)[C@@H](c3ccc(-c4cccc(F)c4)cc3)[C@@H]2C1	none (no result: dFosB act, Vif inh, Bfl-1 A1 inh, Neddyl block)
C[C@H](O)C#Cc1cnc2c(c1)C(=O)N([C@@H](C)CO)C[C@@H](C)[C@@H](CN(C)C(=O)Cc1ccncc1)O2	none (no result: dFosB act, Vif inh, Bfl-1 A1 inh, Neddyl block)
CN(C)C(=O)C[C@H]1C=C[C@H](NC(=O)C2CCOCC2)[C@@H](CO)O1	none (no result: dFosB act, Vif inh, Bfl-1 A1 inh, Neddyl block)
COc1ccc(/C=N/NC(=O)CCOc2ccccc2C)cc1OC	GSIS activator 53
CCCNC(=O)[C@H]1[C@H](CO)[C@H]2Cn3c(cccc3=O)[C@H]2N1Cc1ccccn1	none (no result: dFosB act, Vif inh, Bfl-1 A1 inh, Neddyl block)
O=[N+]([O-])c1c(Nc2cccc(O)c2)cc(Cl)c2nonc12	GSIS activator 97
COc1cccc(/C=N/NC(=O)c2cccc(N3CCCC3=O)c2)c1	none
